Source: PubChem BioAssay (National Center for Advancing Translational Sciences (NCATS))
TRHR PAM = qHTS for Small Molecule Agonists and Allosteric Enhancers of Human TRH Receptor: Primary Screen for Enhancers. TRHR cells, fluo-8 calcium fluorescence, EC20 TRH enhancement. 360,000 compounds, 0.66% hits. enhancement, % at 2 µM. AID 493056, 2011; in the data active means enhancement above about 30%; further: 0% is about no effect
Target sequence (P34981 whole entry, looked up): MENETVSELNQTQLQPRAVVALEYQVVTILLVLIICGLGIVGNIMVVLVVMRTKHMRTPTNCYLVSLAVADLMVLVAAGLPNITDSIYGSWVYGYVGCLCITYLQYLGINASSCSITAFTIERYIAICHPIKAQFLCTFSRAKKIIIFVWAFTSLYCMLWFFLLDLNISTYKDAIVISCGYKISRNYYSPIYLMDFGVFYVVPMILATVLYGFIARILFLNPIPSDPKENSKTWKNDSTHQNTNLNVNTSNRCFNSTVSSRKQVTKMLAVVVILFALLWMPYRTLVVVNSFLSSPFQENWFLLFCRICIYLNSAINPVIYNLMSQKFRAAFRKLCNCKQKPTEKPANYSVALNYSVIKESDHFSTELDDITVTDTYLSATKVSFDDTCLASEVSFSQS
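TRHR-expressing cells loaded with fluo-8 calcium dye were read kinetically (ex 480/em 530) during compound addition, then stimulated with an EC20 of TRH (10 nM final). Enhancement of the Gq-mediated intracellular calcium response was scored.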
D1 potentiator = Potentiators of Human D1 Dopamine Receptor: qHTS; D(1A) dopamine receptor (Homo sapiens), P21728; HEK293 TREx D1 cells, calcium flux, dopamine EC20 potentiation; potentiation, % at 10 µM; 360,000 compounds, 0.036% hits; AID 504651, 2011; in the data active means potentiation above about 30%; further: 0% is about no effect
D1 agonist = Allosteric Agonists of the Human D1 Dopamine Receptor: qHTS | HEK293 T-REx D1 cells, calcium flux, agonist mode | activation, % at 2 µM | 360,000 compounds, 1% hits; further: 0% is about no effect
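Tetracycline-induced HEK293 TREx D1 cells, force-coupled to calcium signalling, were dye-loaded with a no-wash calcium kit. Compound was pin-added after a 10 s baseline. Fluorescence was read kinetically at 1 cycle/s for 180 s, with calcium rises flagged as agonism.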
D1 antagonist = Antagonist of Human D 1 Dopamine Receptor: qHTS | D(1A) dopamine receptor (Homo sapiens), P21728 | HEK293 TREx D1 cells, calcium flux, dopamine EC80; active compounds read low | activity change, negative = inhibition, % at 10 µM | 360,000 compounds, 3.2% hits; in the data active means activity change below about -30%; further: on the % scale 0 is the no-effect control and ±100 the full control effect
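Allosteric or orthosteric antagonism assessed as attenuation of the calcium response to EC80 dopamine, added 180 s after compound, in induced HEK293 Trex D1 cells loaded with no-wash calcium dye.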
TRHR ag = qHTS for Small Molecule Agonists and Allosteric Enhancers of Human TRH Receptor: Primary Screen for Agonists | Thyrotropin-releasing hormone receptor (Homo sapiens), P34981 | TRHR cells, calcium flux fluo-8, FDSS agonist mode | activation, % at 2 µM | 360,000 compounds, 0.18% hits; further: 0% is about no effect
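Steps: seed TRHR cells overnight; add fluo-8 no-wash Ca dye, RT 30 min–1.5 h; record 10 s baseline; pin-transfer compounds; monitor fluorescence 1 cycle/s for the agonist window. Calcium increases flag candidate agonists.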
Starred values were filed as active, the others as inactive. Compounds with a hit are over-represented: about 4.6% of the library has one in this group of screens. Unless noted, no stated cut-off is given here; in the data, active means activation above about 30%; inactive means the rest.

Screening Cc1ccc(S(=O)(=O)n2nc(-c3ccccc3)nc2NCc2ccc(Cl)cc2)cc1 returned TRHR PAM 6, D1 potentiator 0, D1 agonist 5, D1 antagonist -57* and TRHR ag 3.
Cc1ccccc1C(=O)N/N=C1\SCC(=O)N1Cc1ccco1 was read as TRHR PAM 37*, D1 potentiator 2, D1 agonist 2, D1 antagonist 10 and TRHR ag 0.
Screening CCC(=O)Nc1ccc(N/C(N)=N/c2nc(C)cc(C)n2)cc1 returned TRHR PAM 0, D1 potentiator -5, D1 agonist 2, D1 antagonist -2 and TRHR ag 0.
Screening O=C(NCCN1CCN(c2ccccc2)CC1)C1CCN(S(=O)(=O)N2CCOCC2)CC1 returned TRHR PAM -3, D1 potentiator 4, D1 agonist 2, D1 antagonist -11 and TRHR ag 0.
O=C1CCC2CCCCC2(O)O1 (stereo not drawn) was read as TRHR PAM 33*, D1 potentiator 4, D1 agonist 2, D1 antagonist -4 and TRHR ag 0.
For CC(=O)c1cccc(N(CC(=O)NC2CCCCC2)C(=O)Cn2nnc(-c3ccccc3)n2)c1 the results were TRHR PAM -5, D1 potentiator -3, D1 agonist 1, D1 antagonist 24 and TRHR ag 0.
`Fc1ccc(CNC(=S)Nc2cccc(C(F)(F)F)c2)cc1` gave TRHR PAM 8, D1 potentiator -12, D1 agonist -1, D1 antagonist -23 and TRHR ag 0.
Screening CC(/C=N/Nc1nc2ccccc2[nH]1)=C\c1ccccc1 returned TRHR PAM -4, D1 potentiator -7, D1 agonist 0, D1 antagonist -42* and TRHR ag 0.
CC(C)CN1C(=O)c2ccccc2C1(O)Cc1ccccc1 (stereo not drawn) was read as TRHR PAM 1, D1 potentiator -1, D1 agonist 5, D1 antagonist -37* and TRHR ag -1.
`CCN(Cc1ccccc1)S(=O)(=O)c1ccc2c(c1)CC(C)N2C(=O)C1CCC1` (stereo not drawn) gave TRHR PAM 4, D1 potentiator 0, D1 agonist 9, D1 antagonist -8 and TRHR ag 0.
For Cn1c(C(=O)Nc2ccc(Cl)cc2)cc2cc(Cl)ccc21 the results were TRHR PAM 33*, D1 potentiator -5, D1 agonist 3, D1 antagonist 0 and TRHR ag 1.
O=C(NCc1ccco1)c1ccc(S(=O)(=O)N2CCCc3ccccc32)cc1 was read as TRHR PAM -3, D1 potentiator -4, D1 agonist 15, D1 antagonist -32* and TRHR ag 1.
Screening COc1ccccc1N1CCN(C(=O)c2cc3c(s2)CCC3)CC1 returned TRHR PAM -5, D1 potentiator 1, D1 agonist 1, D1 antagonist 3 and TRHR ag -1.
For Cc1ccc(C)c(CN2C(=O)c3ccccc3S(=O)(=O)c3ccc(C(=O)N(C)C4CCCCC4)cc32)c1 the results were TRHR PAM -8, D1 potentiator 1, D1 agonist 5, D1 antagonist 11 and TRHR ag 0.
Cc1ccc2c(c1)c1c3n2CCN(C(=O)c2ccc(C(F)(F)F)cc2)C3CCC1 (stereo not drawn) was read as TRHR PAM -6, D1 potentiator -4, D1 agonist 1, D1 antagonist -6 and TRHR ag 0.
For CC(=O)Nc1cccc(OCC(O)Cn2c(C)nc3ccccc32)c1 (stereo not drawn) the results were TRHR PAM -3, D1 potentiator -4, D1 agonist 0, D1 antagonist -69* and TRHR ag 0.
Screening Fc1cccc(CNc2ncnc3ccc(-c4ccccc4Cl)cc23)c1 returned TRHR PAM 6, D1 potentiator 1, D1 agonist 0, D1 antagonist -8 and TRHR ag 1.
`O=c1c2cccnc2[nH]c(=S)n1Cc1ccccc1` gave TRHR PAM 32*, D1 potentiator 4, D1 agonist 2, D1 antagonist -8 and TRHR ag 0.
